Reference: PubChem BioAssay (EPA / NIEHS)
A structure can be active in one record and inactive in another. The source made the active and inactive calls. The calls were made as follows: active = hit-call score of the fitted dose curve at least 0.9, where 1 is the maximum; inactive = score below 0.9.

Key:
[1] = BSK_KF3CT_SRB: Viability Assessment in the BioMAP Diversity Plus: KF3CT Assay (AID 2283069); conditions: primary human keratinocytes with fibroblasts
Summary of the method: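 Overt cytotoxicity is assessed as total protein by sulforhodamine B staining in parallel human skin co-cultures at 24 h after dosing. DMSO serves as negative control and baseline.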

[2] = read-out: TIMP metallopeptidase inhibitor 2 (TIMP2), TIMP2 (gene 7077); assay: BSK_KF3CT_TIMP2: BioMAP Diversity Plus: KF3CT Assay for TIMP metallopeptidase inhibitor 2 (TIMP2) Biomarker Activity (AID 2283071); conditions: primary human keratinocytes with fibroblasts; actives raise or lower the signal
Summary of the method: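 Measurements come from ELISA detection of TIMP-2 at 24 hours in a dosed human keratinocyte and foreskin fibroblast co-culture. DMSO serves as negative control and baseline.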

[3] = read-out: Transforming growth factor beta 1 (TGFb1), TGFB1 (gene 7040); assay: BSK_KF3CT_TGFb1: BioMAP Diversity Plus: KF3CT Assay for Transforming growth factor beta 1 (TGFb1) Biomarker Activity (AID 2283072); conditions: primary human keratinocytes with fibroblasts; actives raise or lower the signal
Summary of the method: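 TGF-b1 ELISA on a 24 h dosed co-culture of human keratinocytes and foreskin fibroblasts; cytotoxicity tracked in parallel cultures by SRB staining.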

[4] = read-out: C-C motif chemokine 2 (Homo sapiens) (UniProt P13500); assay: BSK_KF3CT_MCP1: BioMAP Diversity Plus: KF3CT Assay for Monocyte Chemoattractant Protein 1 (MCP1/CCL2) Biomarker Activity (AID 2283073); conditions: primary human keratinocytes with fibroblasts; actives raise or lower the signal
Summary of the method: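 ELISA read-out of MCP-1, 24 h post-dose, in primary human skin keratinocytes co-cultured with fibroblasts. Parallel SRB staining monitors cytotoxicity; changes fitted both directions relative to DMSO.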

[5] = read-out: Matrix Metallopeptidase 9 (MMP9), MMP9 (gene 4318); assay: BSK_KF3CT_MMP9: BioMAP Diversity Plus: KF3CT Assay for Matrix Metallopeptidase 9 (MMP9) Biomarker Activity (AID 2283074); conditions: primary human keratinocytes with fibroblasts; actives raise or lower the signal
Summary of the method: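 Values come from bidirectional fitting relative to DMSO of MMP-9 levels, which were measured by ELISA. Measurements were taken 24 h after chemical dosing of a keratinocyte and foreskin fibroblast co-culture.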

[6] = read-out: urokinase plasminogen activator (uPA), PLAU (gene 5328); assay: BSK_KF3CT_uPA: BioMAP Diversity Plus: KF3CT Assay for urokinase plasminogen activator (uPA) Biomarker Activity (AID 2283075); conditions: primary human keratinocytes with fibroblasts; actives raise or lower the signal
Summary of the method: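 Values derive from bidirectional fitting against DMSO controls. Keratinocyte/foreskin fibroblast co-cultures received chemical; 24 h later uPA was detected by ELISA, with SRB total-protein staining in parallel wells for overt cytotoxicity.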

CD40, CD40 (gene 958) [7] = assay: BSK_LPS_CD40: BioMAP Diversity Plus: LPS Assay for CD40 Biomarker Activity (AID 2283076); conditions: primary human HUVEC with PBMC; actives raise or lower the signal
Summary of the method: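 In the LPS system of human endothelial cells with peripheral blood mononuclear cells, CD40 levels were read by ELISA 24 h post-treatment. Signal changes in either direction were fitted against the DMSO baseline, with parallel SRB protein staining.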

[8] = read-out: E-selectin (Homo sapiens) (UniProt P16581); assay: BSK_LPS_Eselectin: BioMAP Diversity Plus: LPS Assay for Eselectin Biomarker Activity (AID 2283077); conditions: primary human HUVEC with PBMC; actives raise or lower the signal
Summary of the method: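 E-selectin ELISA on LPS-stimulated endothelial cell/PBMC co-cultures, read 24 h post-treatment; gains and losses fitted against DMSO. Parallel SRB staining (0.1% SRB after 10% TCA fixation, 560 nm) flags overt cytotoxicity.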

[9] = read-out: Interleukin-8 (IL8), CXCL8 (gene 3576); assay: BSK_LPS_IL8: BioMAP Diversity Plus: LPS Assay for Interleukin-8 (IL8) Biomarker Activity (AID 2283078); conditions: primary human HUVEC with PBMC; actives raise or lower the signal
Summary of the method: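 ELISA read-out of IL-8 after 24 h chemical treatment of LPS-activated endothelial/PBMC human primary co-cultures. Changes either up or down relative to DMSO; overt cytotoxicity checked by sulforhodamine B staining in parallel wells.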

[10] = BSK_LPS_SRB: Viability Assessment in the BioMAP Diversity Plus: LPS Assay (AID 2283079); conditions: primary human HUVEC with PBMC;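 also: total protein by sulforhodamine B absorbance as a cytotoxicity measure; measured one day after compound addition; fitted in both directions against DMSO so loss or gain of signal counts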
Summary of the method: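 SRB viability endpoint: cells fixed with 10% TCA, stained with 0.1% SRB, read at 560 nm, 24 h post-dose. HUVEC/PBMC co-culture; signal change in either direction scored relative to DMSO.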

[11] = read-out: Interleukin-1 alpha (IL1a), IL1A (gene 3552); assay: BSK_LPS_IL1a: BioMAP Diversity Plus: LPS Assay for Interleukin-1 alpha (IL1a) Biomarker Activity (AID 2283080); conditions: primary human HUVEC with PBMC; actives raise or lower the signal
Summary of the method: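 Readout is IL-1a level by ELISA, 24 h post-dose, fitted as gain or loss relative to DMSO. System: LPS-activated human primary co-culture of vascular endothelium and peripheral blood mononuclear cells, with parallel SRB total-protein cytotoxicity.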

[12] = read-out: Monocyte Chemoattractant Protein-1 (MCP1), CCL2 (gene 6347); assay: BSK_LPS_MCP1: BioMAP Diversity Plus: LPS Assay for Monocyte Chemoattractant Protein-1 (MCP1) Biomarker Activity (AID 2283081); conditions: primary human HUVEC with PBMC; actives raise or lower the signal
Summary of the method: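 Secreted MCP-1 read by ELISA at 24 h post-dosing in an LPS-activated co-culture of endothelial cells with peripheral blood mononuclear cells. Fits run in both directions, DMSO as baseline; parallel SRB staining tracks overt cytotoxicity.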

[13] = BSK_LPS_PGE2: BioMAP Diversity Plus: LPS Assay for Prostaglandin E2 (PGE2) Biomarker Activity (AID 2283082); conditions: primary human HUVEC with PBMC; actives raise or lower the signal;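 as to AC50: secreted prostaglandin E2 measured by ELISA in LPS-stimulated co-culture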
Summary of the method: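 Primary human endothelial cells and blood mononuclear cells, co-cultured with LPS, receive test chemical; PGE2 ELISA follows at 24 h, with SRB-stained parallel cultures flagging cytotoxicity.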

[14] = read-out: Macrophage colony-stimulating factor (MCSF), CSF1 (gene 1435); assay: BSK_LPS_MCSF: BioMAP Diversity Plus: LPS Assay for Macrophage colony-stimulating factor (MCSF) Biomarker Activity (AID 2283083); conditions: primary human HUVEC with PBMC; actives raise or lower the signal
Summary of the method: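 Bidirectional fitting against DMSO was applied to M-CSF levels read by ELISA at 24 h post-dose. The system pairs human umbilical vein endothelium with peripheral blood mononuclear cells; parallel SRB staining tracked cytotoxicity.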

[15] = read-out: Tissue Factor, F3 (gene 2152); assay: BSK_LPS_TissueFactor: BioMAP Diversity Plus: LPS Assay for Tissue Factor Biomarker Activity (AID 2283084); conditions: primary human HUVEC with PBMC; actives raise or lower the signal
Summary of the method: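 Compound was added to an endothelial cell/PBMC co-culture, and after 24 h tissue factor (CD142) was read by ELISA. Gain or loss of signal was fitted against a DMSO baseline, and parallel SRB staining (560 nm) tracked overt cytotoxicity.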

[16] = read-out: Tumor necrosis factor (Homo sapiens) (UniProt P01375); assay: BSK_LPS_TNFa: BioMAP Diversity Plus: LPS Assay for Tumour Necrosis Factor alpha (TNFa) Biomarker Activity (AID 2283085); conditions: primary human HUVEC with PBMC; actives raise or lower the signal;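 as to AC50: TNFa protein level quantified by ELISA in the co-culture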
Summary of the method: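 ELISA-based TNFa endpoint in a human endothelial–PBMC co-culture sampled 24 h post-exposure. Curves were fitted in both directions using DMSO as baseline of activity.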

[17] = read-out: Vascular cell adhesion molecule 1 (VCAM1), VCAM1 (gene 7412); assay: BSK_LPS_VCAM1: BioMAP Diversity Plus: LPS Assay for Vascular cell adhesion molecule 1 (VCAM1) Biomarker Activity (AID 2283086); conditions: primary human HUVEC with PBMC; actives raise or lower the signal
Summary of the method: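 Measured by ELISA: VCAM-1 in LPS-activated HUVEC/PBMC co-cultures 24 h after treatment. Values reflect bidirectional fitting with DMSO as baseline.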

CD38, CD38 (gene 952) = assay: BSK_SAg_CD38: BioMAP Diversity Plus: SAg Assay for CD38 Biomarker Activity (AID 2283087); conditions: primary human HUVEC with PBMC; actives raise or lower the signal
Summary of the method: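 Measures CD38 on a human endothelial/PBMC co-culture driven by SEB and TSST-1, 24 h after compound exposure, using ELISA with fluorescence detection; DMSO defines baseline for bidirectional curve fitting.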

CD40, CD40 (gene 958) [18] = assay: BSK_SAg_CD40: BioMAP Diversity Plus: SAg Assay for CD40 Biomarker Activity (AID 2283088); conditions: primary human HUVEC with PBMC; actives raise or lower the signal
Summary of the method: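 CD40 is measured by fluorescence ELISA in an endothelial/PBMC primary human co-culture at 24 h post-dose. Fitting is bidirectional, DMSO baseline. Parallel SRB staining (560 nm) flags cytotoxicity.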

[19] = read-out: Interleukin-1 alpha (IL1a), IL1A (gene 3552); assay: BSK_KF3CT_IL1a: BioMAP Diversity Plus: KF3CT Assay for Interleukin-1 alpha (IL1a) Biomarker Activity (AID 2283070); conditions: primary human keratinocytes with fibroblasts; actives raise or lower the signal
Summary of the method: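 Readout is IL-1a level by ELISA, compared bidirectionally with DMSO as baseline. Cells: human keratinocytes co-cultured with foreskin fibroblasts, harvested 24 h post-dose.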

Measured: AC50

Chain of Tumor necrosis factor (Homo sapiens) (P01375 whole entry, looked up): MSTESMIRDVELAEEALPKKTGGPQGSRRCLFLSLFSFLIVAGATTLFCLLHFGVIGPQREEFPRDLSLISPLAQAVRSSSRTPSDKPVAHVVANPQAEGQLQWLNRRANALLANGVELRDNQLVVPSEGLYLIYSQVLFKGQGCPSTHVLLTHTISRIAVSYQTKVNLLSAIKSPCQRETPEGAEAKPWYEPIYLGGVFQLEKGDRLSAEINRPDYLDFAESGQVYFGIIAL
Chain of E-selectin (Homo sapiens) (P16581 whole entry, looked up): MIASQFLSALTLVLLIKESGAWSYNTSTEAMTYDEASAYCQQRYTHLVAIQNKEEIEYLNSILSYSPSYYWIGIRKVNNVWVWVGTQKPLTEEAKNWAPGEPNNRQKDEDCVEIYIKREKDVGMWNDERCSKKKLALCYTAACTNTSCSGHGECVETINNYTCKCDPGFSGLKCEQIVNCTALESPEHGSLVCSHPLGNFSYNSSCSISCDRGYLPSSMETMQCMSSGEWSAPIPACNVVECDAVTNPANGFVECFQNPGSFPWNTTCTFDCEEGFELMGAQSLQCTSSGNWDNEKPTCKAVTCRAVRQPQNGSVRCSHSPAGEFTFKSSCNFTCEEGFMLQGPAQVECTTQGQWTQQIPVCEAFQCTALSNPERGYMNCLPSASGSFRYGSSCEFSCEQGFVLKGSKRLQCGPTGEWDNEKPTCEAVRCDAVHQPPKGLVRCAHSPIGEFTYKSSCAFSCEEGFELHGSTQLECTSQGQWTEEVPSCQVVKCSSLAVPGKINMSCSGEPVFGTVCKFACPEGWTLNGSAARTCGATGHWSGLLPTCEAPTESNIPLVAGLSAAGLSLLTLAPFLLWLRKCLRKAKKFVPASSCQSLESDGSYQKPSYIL

Cc1ccc2c(c1N)C(=O)c1ccccc1C2=O
active: [2] 6.86 µM | [15] 20 µM | CD38, CD38 (gene 952) 12.6 µM
not listed: [19]
inactive: all other assays above

c1ccc2c(c1)Nc1ccccc1S2
active: [2] 27.3 µM | [13] 374 nM | [16] 148 nM | CD40, CD40 (gene 958) [18] 26.8 µM
not listed: [6] | [19]
inactive: all other assays above

Nc1ccc([N+](=O)[O-])cc1Cl
not listed: [19]
inactive: all other assays above

OCC(F)(F)OC(F)(F)C(F)(F)OC(F)(F)C(F)(F)OC(F)(F)CO
active: CD40, CD40 (gene 958) [7] 7.62 µM | [10] 30 µM | CD38, CD38 (gene 952) 24.3 µM | CD40, CD40 (gene 958) [18] 30 µM
inactive: [1] | [19] | [2] | [4] | [6] | CD40, CD40 (gene 958) [7] | [8] | [9] | [10] | [11] | [12] | [13] | [14] | [15] | [16] | [17] | CD38, CD38 (gene 952) | CD40, CD40 (gene 958) [18]
